Records with an inconclusive call do not appear. Unmarked numbers belong to inactive results. The source made the active and inactive calls. The call rests on the fitted dose curve; in most records, active means well fitted inhibition curve with a large enough effect; inconclusive means small, poorly fitted or top-dose-only effect; inactive means no such curve, though single readings can be large or run the other way.
biological target: Rap guanine nucleotide exchange factor 3 (Homo sapiens) (UniProt O95398); experiment: Counterscreen qHTS for antagonist of cAMP-regulated guanine nucleotide exchange factor 3 (EPAC1) (AID 1645888); details: Rap1B-BODIPY-GDP nucleotide exchange, fluorescence; series mostly up to 154 µM; activity change, negative = inhibition: at the top concentration;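 on activity change, negative = inhibition: fluorescence loss as bound BODIPY-GDP is released from Rap1B; % of control where 0% means no effect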
Summary of the method: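 Rap1B-BODIPY-GDP 250 nM + GDP 50 uM; cpds 7-pt, final 9.74 nM–152 uM (activator mode) or from 7.32 nM upwards (inhibitor mode); RT; FI 480/540 nm at 5 and 30 min, then ± cAMP, reread.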
Potency means the concentration at half of the fitted maximal effect.

Rap guanine nucleotide exchange factor 3 (Homo sapiens), sequence (O95398 whole entry, looked up): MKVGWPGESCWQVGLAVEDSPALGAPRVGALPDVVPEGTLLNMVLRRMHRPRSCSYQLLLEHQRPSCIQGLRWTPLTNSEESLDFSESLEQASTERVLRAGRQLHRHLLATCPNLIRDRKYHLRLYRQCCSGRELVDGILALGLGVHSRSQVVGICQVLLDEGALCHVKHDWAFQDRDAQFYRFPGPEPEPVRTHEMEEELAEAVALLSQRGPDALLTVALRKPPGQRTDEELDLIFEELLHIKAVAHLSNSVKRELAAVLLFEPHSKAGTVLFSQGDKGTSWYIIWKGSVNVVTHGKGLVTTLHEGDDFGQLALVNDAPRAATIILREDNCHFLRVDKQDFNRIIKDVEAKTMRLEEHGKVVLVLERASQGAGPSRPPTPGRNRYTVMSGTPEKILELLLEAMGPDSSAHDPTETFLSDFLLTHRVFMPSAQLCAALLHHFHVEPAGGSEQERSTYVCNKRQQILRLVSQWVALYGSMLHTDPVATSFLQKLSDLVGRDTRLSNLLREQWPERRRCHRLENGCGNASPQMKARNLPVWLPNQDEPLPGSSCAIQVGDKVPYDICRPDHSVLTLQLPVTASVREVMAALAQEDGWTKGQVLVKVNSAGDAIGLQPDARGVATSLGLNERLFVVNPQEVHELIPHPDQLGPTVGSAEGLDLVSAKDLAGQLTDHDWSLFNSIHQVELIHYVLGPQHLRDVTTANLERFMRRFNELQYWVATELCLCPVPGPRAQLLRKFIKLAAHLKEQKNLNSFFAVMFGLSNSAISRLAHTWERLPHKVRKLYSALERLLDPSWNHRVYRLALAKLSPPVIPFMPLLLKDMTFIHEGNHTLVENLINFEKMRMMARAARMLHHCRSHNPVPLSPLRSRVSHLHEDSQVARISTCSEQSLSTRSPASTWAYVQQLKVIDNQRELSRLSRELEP

SMILES | activity change, negative = inhibition | Potency
N#CCCN(CCC#N)S(=O)(=O)c1ccc(C(=O)Nc2nnc(C3=COCCO3)o2)cc1 | 17.3% | 
C=CS(=O)(=O)N(Cc1ccccc1Br)[C@H](CO)CC(C)C | -13.6% [at 30.8 µM] | 
CC(C)Cc1ccc(CN2CCCC(NC(=O)c3cnc4ccccn4c3=O)C2)cc1 (stereo not given) | 5.64% [at 30.8 µM] | 
Cc1ccc(C(C)C)c(OCC(=O)NCC2(N3CCOCC3)CCCCC2)c1 | -22.5% | 
O=C(/C=C/c1ccco1)Nc1cccc2cccnc12 | 21.3% [at 30.8 µM] | 
CC(C)(C)Cc1c(-c2ccccc2)nc2ccc(Cl)cn12 | -2.23% [at 30.8 µM] | 
COc1cn(-c2ccccc2)nc1C(=O)Nc1ccc(C)cc1Cl | 5.79% | 
Cn1cccc1C(=O)NC(=O)COC(=O)c1ccc(S(C)(=O)=O)c([N+](=O)[O-])c1 | -20.5% [at 30.8 µM] | 
CN(C)C(CNC(=O)c1cc(-c2ccco2)nc2ccccc12)c1ccccc1 (stereo not given) | -8.2% [at 30.8 µM] | 
CCc1ccc(C(c2ccccc2)c2c(C)[nH]c3ccccc23)s1 (stereo not given) | 23.2% | 
CCOC(=O)C1=CCN(S(=O)(=O)c2ccccc2Cl)C1c1ccc(Cl)c(Cl)c1 (stereo not given) | -3.01% [at 30.8 µM] | 
Oc1cccc(C=Nc2cccc3ccccc23)c1O | 8.98% | 
Cc1csc(NC(=O)CSc2sc3c(O)cc(=O)[nH]c3c2C#N)n1 | -6.14% | 
COc1ccccc1N1CSC2=C(C#N)C(c3ccc(SC)cc3)CC(=O)N2C1 (stereo not given) | -2.77% [at 30.8 µM] | 
CCN(C(=O)Cn1c(C(=O)OC)cc2sccc21)c1cccc(C)c1 | -2.45% | 
CCc1ccc2c(c1)NC(=O)C2(C)Cc1ccc(F)cc1 (stereo not given) | 16.2% [at 30.8 µM] | 
Cc1cccc(N2CCN(C(=O)c3[nH]c(C(F)(F)F)nc3-c3ccccc3)CC2)c1C | -3.13% | 
Cc1ccc(Cn2ccnc2SCC(=O)Nc2ccc3c(c2)OCO3)cc1 | 5.21% | 
Clc1ccc(C(c2ccccc2)c2c[nH]c3ccccc23)s1 (stereo not given) | 33.7% | 
O=S(=O)(Nc1cc(Sc2ncn[nH]2)c(O)c2ccccc12)c1ccccc1 | 3.32% [at 30.8 µM] | 

SMILES | activity change, negative = inhibition | Potency
COc1cc(OC)c(NC(=O)CN(C)S(=O)(=O)c2ccc(-c3ccc(=O)[nH]n3)s2)cc1Cl | 48.9% | 
CC(C)Nc1nc(NC(C)C)nc(OCCOC(=O)c2ccccc2)n1 | 3.23% | 
O=S(=O)(Nc1ccc(Cl)cc1NS(=O)(=O)c1ccccc1)c1ccccc1 | -27.8% [at 30.8 µM] | 
O=C(O)c1ccc(/C=N/NC(=O)c2cc(-c3ccc4c5c(cccc35)CC4)n[nH]2)cc1 | 21.1% | 
CCC(=O)N(CCC1(c2ccccc2OC)CCOC(C(C)C)C1)Cc1ccco1 (stereo not given) | -14.7% [at 30.8 µM] | 
CC[C@@H]1CC=C[C@H]2[C@H]1C(=O)N(Cc1ccccc1)[C@H]2c1ccc(OC)c(Cl)c1 | -13.6% | 
O=c1c([N+](=O)[O-])cn(Cc2ccccc2)c(=O)n1Cc1ccccc1 | -12.8% [at 30.8 µM] | 
O=C1NC(=O)C(=Cc2ccccc2[N+](=O)[O-])S1 | 0.254% [at 30.8 µM] | 
Cc1cc(C)c(S(=O)(=O)c2ccccc2)c(OC(=O)c2c(F)cccc2F)n1 | 8% [at 30.8 µM] | 
CC(C)C(CCNC(=O)CC(Cc1ccccc1)c1ccco1)c1ccco1 (stereo not given) | 24.9% [at 30.8 µM] | 
COc1ccccc1-c1oc2ccccc2c1C#CC(C)(C)O | -13.1% | 
CCOc1cccc(CNc2ccc(O)cc2)c1OCc1ccc(Cl)cc1 | -11.8% | 
COc1ccccc1[C@]1(C)ON(c2ccccc2C(F)(F)F)C1=O | 11.4% | 
CCCC(=O)OC1CC(C)N(C(=O)c2ccccc2)c2ccc(C)cc21 (stereo not given) | -2.85% [at 30.8 µM] | 
Cc1cccc([C@H]2[C@@H]3C=CCC[C@@H]3C(=O)N2Cc2ccccc2)c1 | 7.66% | 
CCOc1cc(CNCCSc2nnnn2C)ccc1OCc1ccc(Cl)cc1Cl |  | 63.1 µM (active)
Cn1c(=O)c2c(-c3ccccc3Br)n(Cc3ccccc3)cc2n(C)c1=O | 4.22% | 
CCn1c(SCC(=O)N/N=C/C=C\c2ccco2)nc2ccccc21 | 16.1% | 
C/C=C/COC(=O)c1[nH]c2c(c1C)C(=O)CC(c1ccco1)C2 (stereo not given) | -0.755% | 
Cc1ccc(O)c(-c2n[nH]c3c2C(c2ccc(F)cc2)N(Cc2ccco2)C3=O)c1 (stereo not given) | -21.5% | 

Reference: PubChem BioAssay (NCATS)
